# Data: the supplement of paper PMC8387472
# How the values were obtained:
# Assay in all cases: fraction of edited reads among all mapped reads; higher = more Cas9 editing
# Conditions in all cases: mESC; 2uM; 72 h treatment, harvest day 5
# [1] = compound: CC(C)(C#N)c1ccc(N2C(=O)OCc3cnc4ccc(-c5cnc6ccccc6c5)cc4c32)cc1
# [2] = compound: CCCCOc1c(C(=O)c2c(F)cc(C)cc2F)c[nH]c2nncc1-2
# [3] = compound: CNc1ccc([N+](=O)[O-])c(Nc2ccc3[nH]ncc3c2)n1
# Rifapentine = compound: CO[C@H]1/C=C/O[C@@]2(C)Oc3c(C)c(O)c4c(O)c(c(/C=N/N5CCN(C6CCCC6)CC5)c(O)c4c3C2=O)NC(=O)/C(C)=C\C=C\[C@H](C)[C@H](O)[C@@H](C)[C@@H](O)[C@@H](C)[C@H](OC(C)=O)[C@@H]1C [Rifapentine]
# [4] = compound: Cc1ccc(C(=O)NCCCCCC(=O)Nc2ccccc2N)cc1
# Tucidinostat (Chidamide) = compound: Nc1cc(F)ccc1NC(=O)c1ccc(CNC(=O)/C=C/c2cccnc2)cc1 [Tucidinostat (Chidamide)]
# Pemetrexed = compound: Nc1nc2[nH]cc(CCc3ccc(C(=O)N[C@@H](CCC(=O)O)C(=O)O)cc3)c2c(=O)[nH]1 [Pemetrexed]
# [5] = compound: Nc1ncnc2c1c(-c1cnc3[nH]ccc3c1)nn2C1CCCC1
# Genistein = compound: O=c1c(-c2ccc(O)cc2)coc2cc(O)cc(O)c12 [Genistein]
# [6] = compound: CC(=O)O/N=C1\C(=O)N(Cc2cc(Cl)ccc2Cl)c2ccc(Cl)cc21
# [7] = compound: CCN1CCN(CC(=O)Nc2ccc(-c3cccc4c(=O)cc(N5CCOCC5)oc34)c3sc4ccccc4c23)CC1
# [8] = compound: CCc1c2c(nc3ccc(OC(=O)N4CCC(N5CCCCC5)CC4)cc13)-c1cc3c(c(=O)n1C2)COC(=O)[C@]3(O)CC [Irinotecan HCl Trihydrate]
# [9] = compound: CCn1c(=O)c(-c2ccc(Cl)cc2Cl)cc2cnc(Nc3ccc(N4CCNCC4)c(F)c3)nc21
# [10] = compound: COc1ccccc1-c1cc(Nc2cccc(CS(N)(=O)=O)c2)ncn1
# [11] = compound: C[C@@H]1CN(CC(=O)Nc2ccc3c(c2)Cc2cccc(-c4cc(=O)cc(N5CCOCC5)o4)c2S3)C[C@H](C)O1
# [12] = compound: Cc1cc(C)nc(SCC(=O)Nc2ncc(Cc3cccc4ccccc34)s2)n1
# [13] = compound: Cc1cccc(CC(=O)N2CCc3c2ccc(-c2cn(C)c4ncnc(N)c24)c3F)n1
# [14] = compound: NC(=O)c1ccc2nc(-c3ccc(Oc4ccc(Cl)cc4)cc3)[nH]c2c1 [Chk 2 inhibitor II (BML-277)]
# [15] = compound: O=C(c1cccc(Cl)c1F)N1CCN(Cc2cccc(Nc3nccs3)n2)CC1
# Kenpaullone = compound: O=C1Cc2c([nH]c3ccc(Br)cc23)-c2ccccc2N1 [Kenpaullone]
Target,fraction of edited reads among all mapped reads [1],fraction of edited reads among all mapped reads [2],fraction of edited reads among all mapped reads [3],fraction of edited reads among all mapped reads (Rifapentine),fraction of edited reads among all mapped reads [4],fraction of edited reads among all mapped reads (Tucidinostat (Chidamide)),fraction of edited reads among all mapped reads (Pemetrexed),fraction of edited reads among all mapped reads [5],fraction of edited reads among all mapped reads (Genistein),fraction of edited reads among all mapped reads [6],fraction of edited reads among all mapped reads [7],fraction of edited reads among all mapped reads [8],fraction of edited reads among all mapped reads [9],fraction of edited reads among all mapped reads [10],fraction of edited reads among all mapped reads [11],fraction of edited reads among all mapped reads [12],fraction of edited reads among all mapped reads [13],fraction of edited reads among all mapped reads [14],fraction of edited reads among all mapped reads [15],fraction of edited reads among all mapped reads (Kenpaullone)
46.0 TTAAGAGCAATGTTCACGCAACTTGAAATTATATCTGTGGTCTTCAAATTGTCTTTTGTCA,0.109,0.106,0.099,0.157,0.1,0.0602,0.136,0.105,0.116,–,–,–,–,–,–,–,–,–,–,–
"1.0 (DMSO control at this site: 1-bp insertion 0.521, MH deletion 0.323, edited 0.141) GTGTCACAGTGCACGAGTGACGGGATAATGTGCTGACAGGTAATTGATAGGCTTCCAACTT",0.154,0.163,0.207,0.256,0.141,0.14,0.132,0.176,0.159,0.144,0.0521,0.194,0.145,0.203,0.152,0.243,0.218,0.174,0.112,0.33
"38.0 (DMSO control at this site: 1-bp insertion 0.063, MH deletion 0.487, edited 0.17) GGGCTGGGTGCTAAAATGAGGAGCTCCAAGAAGACTGAGGTGAACCTGGAGGCCCCTGAGC",0.169,0.188,0.206,0.26,0.178,0.181,0.167,0.146,0.198,0.178,0.0737,0.243,0.147,0.204,0.107,0.27,0.197,0.187,0.128,0.316
"0.0 (DMSO control at this site: 1-bp insertion 0.463, MH deletion 0.339, edited 0.14) AGGATTACCGAGACCTACGCGAACCGAAATCGCTGTCCGGTGCGCAAGCAGGGCTGGCGTC",0.154,0.172,0.203,0.274,0.152,0.139,0.149,0.173,0.187,0.147,0.0626,0.218,0.155,0.213,0.15,0.241,0.222,0.17,0.122,0.329
21.0 CGATTGAGAGTCAAACGGGCCAGAAAACTCCGGGAACGGGCCAGAAAACTCCGGGGCATGG,0.106,0.132,0.141,0.199,0.121,0.116,0.124,0.103,0.136,0.124,0.0441,0.152,–,0.144,0.046,0.198,–,0.14,–,0.273
"4.0 (DMSO control at this site: 1-bp insertion 0.146, MH deletion 0.523, edited 0.125) ACGCCTTAGTGCACGAGTGACGGGATAATGTGGTCTCAGGTAATTGATAGGCTTCCAACTT",0.149,0.155,0.182,0.243,0.155,0.13,0.16,0.15,0.175,0.157,0.0719,0.194,0.136,0.188,0.0881,0.237,0.209,0.166,0.0959,0.306
"39.0 (DMSO control at this site: 1-bp insertion 0.328, MH deletion 0.371, edited 0.204) CTGCACAGTCACTTAGGATAGGAGAAGATGATGTATAGGGTTTAGTGGGAGATGTTGCAAG",0.182,0.214,0.223,0.335,0.189,0.184,0.177,0.196,0.231,0.191,0.0792,0.252,0.192,0.248,0.191,0.3,0.29,0.229,0.141,0.328
"41.0 (DMSO control at this site: 1-bp insertion 0.022, MH deletion 0.754, edited 0.115) AAAGAGACAGCAGGTATGAATCCATCTTCCTGACCCTTGGGACCAGCCGGGGCAGTGAAGC",0.15,0.152,0.162,0.23,0.138,0.121,0.12,0.113,0.169,0.135,0.0542,0.19,0.126,0.171,0.0671,0.227,0.172,0.157,0.0798,0.25
"16.0 (DMSO control at this site: 1-bp insertion 0.172, MH deletion 0.29, edited 0.05) CGGACTGCACACATGGGTAGGATCGTGCACGCGAGGTAGGATCGTGCACGCGAAGTTATTC",0.0603,0.0612,0.0609,0.0951,0.052,0.0541,0.0594,0.0586,0.0716,0.0491,0.0319,0.079,0.0596,0.076,0.0437,0.0974,0.0804,0.0597,0.043,0.128
15.0 GCGCCTCCAATGACCCAGTGGGATCCTACTCCATAATGGGATCCTGGGGATTCCTCGCTCC,0.0725,–,–,0.107,0.0776,0.0802,–,–,0.132,0.105,–,–,–,–,–,0.136,–,–,–,–
"40.0 (DMSO control at this site: 1-bp insertion 0.072, MH deletion 0.192, edited 0.189) GCGAATCAACTGTTCAACAACAGCAGCAGCCACCTGGAGGACTACAGTGGCCTGTCCGTGT",0.198,0.224,0.242,0.327,0.199,0.193,0.179,0.201,0.24,0.203,0.0829,0.259,0.184,0.271,0.219,0.334,0.298,0.238,0.142,0.432
"44.0 (DMSO control at this site: 1-bp insertion 0.181, MH deletion 0.512, edited 0.123) ACACATACCTTCTTCGAGGCAGCCAGCATGATGAGACAGGTCTCCCACAAACACATCGTGT",0.14,0.157,0.17,0.251,0.141,0.124,0.138,0.124,0.167,0.149,0.0618,0.202,0.138,0.195,0.111,0.232,0.191,0.167,0.11,0.265
27.0 CCAGAATTAGAACATATCATCTGGACCCTTTTCCATCTGGACCCTTTTCCAGCACACCCTG,0.055,0.0501,0.0612,0.0829,0.0456,0.0322,–,0.0403,0.0708,0.0506,–,0.0605,–,0.0745,–,0.0968,–,–,–,0.141
"42.0 (DMSO control at this site: 1-bp insertion 0.145, MH deletion 0.655, edited 0.132) GGGCTAAACCTATGAGCACAGTAGAACTAAGGGTGGGTGGTGTAGCTAAAGAACTTGACCA",0.153,0.161,0.184,0.27,0.15,0.115,0.127,0.135,0.18,0.151,0.0618,0.191,0.139,0.187,0.0909,0.241,0.193,0.167,0.107,0.251
"19.0 (DMSO control at this site: 1-bp insertion 0.121, MH deletion 0.101, edited 0.057) TCTGCAGGGGTCGGAACCCGGGGGCTAGGGCTATCCCGGGGGCTAGGGCTATTAGCGAACC",0.0719,0.0679,0.0687,0.0905,0.0637,0.0662,0.0698,0.0701,0.0811,0.0656,0.0342,0.0806,0.0564,0.087,0.0476,0.112,0.0933,0.0726,0.0542,0.141
"32.0 (DMSO control at this site: 1-bp insertion 0.03, MH deletion 0.85, edited 0.898) AGAAGTCCAGGATCAGGGGGACTGGGGTCGGGAGGGTGGGGCAGGAAGGAAGCCAGAATCA",0.917,0.893,0.921,0.946,0.904,0.9,0.87,0.891,0.923,0.893,0.793,0.944,0.929,0.934,0.841,0.946,0.925,0.917,0.849,0.951
"31.0 (DMSO control at this site: 1-bp insertion 0.315, MH deletion 0.329, edited 0.026) ACCTCCACAGGCTGGGTGGCCCGGAGGCTGGGCGGCCCGGAGGCTGGGCTGGGCGAGTATC",0.0243,0.0286,0.0363,0.0504,0.0289,0.0207,0.0406,0.0296,0.026,0.0285,0.0119,0.0428,0.0286,0.0355,–,0.0451,–,–,0.0243,0.0456
"17.0 (DMSO control at this site: 1-bp insertion 0.112, MH deletion 0.348, edited 0.058) CCATAGCGCGATAAATATGACGGCTCATCCTGTATGACGGCTCATCCTGTATCAACTGTCC",0.0797,0.0794,0.0812,0.115,0.0669,0.0619,0.0836,0.0703,0.0864,0.0666,0.0411,0.0882,0.0594,0.0964,0.0394,0.123,0.086,0.0753,0.0546,0.184
"7.0 (DMSO control at this site: 1-bp insertion 0.128, MH deletion 0.374, edited 0.098) TACTCAACCGAGACCTACGCGAACCGAAATCGTATGCCGGTGCGCAAGCAGGGCTGGCGTC",0.115,0.118,0.135,0.19,0.0971,0.1,0.1,0.096,0.124,0.117,0.0615,0.161,0.0955,0.126,0.0557,0.173,0.138,0.128,0.0816,0.195
